Results taken from PubChem BioAssay (NCI).
Compounds without any hit were thinned out: in the full panel of roughly 79,000, 15% have a hit. Calls of active or inactive are those of the source. Rule as the data show it: active = growth inhibition above about 70%; inactive = the rest. *1 amine or outer side, *2 acyl side, *3 side chain or, on linkers, in order; H or OH if unused. Where a SMILES comes first, the peptide text is derived from it. Bridges are numbered along the chain shown (N, C = ends). Roman numbers before positions name the chains, in order. [ ]: non-standard residue; d: D form. Actinocin(9to1) = Cc1c2oc3c(C)ccc(C(=O)[*:1])c3nc-2c(C(=O)[*:2])c(N)c1=O; NMeV = CN[CH](C(=O)O)C(C)C; Pip = O=C(O)[CH]1CCCCN1; Sar = CNCC(=O)O

Tests used:
[1] = NCI Yeast Anticancer Drug Screen. Data for the rad50 strain (AID 155);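 also: 0% = growth of vehicle-only cultures of the same strain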; conditions: S. cerevisiae rad50 strain growth inhibition, active compounds read high
In short: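 Compounds were tested on a yeast strain with an engineered DNA damage repair alteration; the reported value is growth inhibition normalised to vehicle treatment.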

[2] = NCI Yeast Anticancer Drug Screen. Data for the mec2-1 strain (AID 157); conditions: S. cerevisiae mec2-1 strain, active compounds read high
In short: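 Using mec2-1 yeast: add compound, measure growth, express inhibition versus vehicle-treated cultures.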

[3] = NCI Yeast Anticancer Drug Screen. Data for the sgs1 mgt1 strain (AID 161);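 also: 0% = growth of cultures given vehicle only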; conditions: S. cerevisiae sgs1 mgt1 strain, active compounds read high
In short: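 Compounds are added to genetically altered yeast, and growth is compared with cultures given vehicle alone to give percent inhibition.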

[4] = NCI Yeast Anticancer Drug Screen. Data for the cln2 rad14 strain (AID 165);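 also: 0% = growth equal to vehicle treated cultures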; conditions: S. cerevisiae cln2 rad14 strain, active compounds read high
In short: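 Yeast strain cln2 rad14, bearing defects in cell cycle control and DNA repair, serves as the test system; values reflect growth inhibition compared with vehicle.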

[5] = NCI Yeast Anticancer Drug Screen. Data for the bub3 strain (AID 167); conditions: S. cerevisiae bub3 mutant strain, active compounds read high
In short: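 Growth of a checkpoint-deficient yeast mutant is measured after compound exposure. Values represent inhibition relative to vehicle.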

[6] = NCI Yeast Anticancer Drug Screen. Data for the mlh1 rad18 strain (AID 175); conditions: S. cerevisiae mlh1 rad18 strain growth inhibition, active compounds read high
In short: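 Steps: expose repair-defective yeast to compound; measure growth; express inhibition against vehicle-treated controls.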

[7] = at 5.0 µM (retest, dose inferred, filed as 0.5)
[8] = at 50.0 µM (retest, dose inferred, filed as 5.0)

Measured: growth inhibition

O=C1CN=C(c2ccccc2)N(c2ccccc2)N1
inactive: [1]; [7] -1% | [2]; [7] -6% | [3]; [7] -15% | [4]; [7] 2% | [5]; [7] 8% | [6]; [7] -1%
active: [1]; [8] 96% | [1]; at 50.0 µM 94% | [2]; [8] 97% | [2]; at 50.0 µM 96.5% | [3]; [8] 96% | [3]; at 50.0 µM 94.5% | [4]; [8] 93% | [4]; at 50.0 µM 85% | [5]; [8] 97% | [5]; at 50.0 µM 94.7% | [6]; [8] 94% | [6]; at 50.0 µM 94.4%

CCN(CC)c1ccc(NC(C(=O)c2ccc(Cl)cc2)c2ccc(Cl)cc2)cc1 (centres undefined)
active: [1]; at 50.0 µM 91.3% | [2]; at 50.0 µM 91.2% | [3]; at 50.0 µM 96.2% | [4]; at 50.0 µM 93.3% | [5]; at 50.0 µM 86.3% | [6]; at 50.0 µM 95.6%
inactive: [1]; [7] -7% | [1]; [8] -10% | [2]; [7] -2% | [2]; [8] -10% | [3]; [7] -6% | [3]; [8] -9% | [4]; [7] 2% | [4]; [8] -11% | [5]; [7] -1% | [5]; [8] 8% | [6]; [7] -2% | [6]; [8] -8%

O=S(=O)(c1cc(Cl)c(Cl)cc1Cl)N(CCCCCN(S(=O)(=O)c1cc(Cl)c(Cl)cc1Cl)S(=O)(=O)c1cc(Cl)c(Cl)cc1Cl)S(=O)(=O)c1cc(Cl)c(Cl)cc1Cl
inactive: [1]; [7] -9% | [1]; [8] -3% | [2]; [7] -11% | [2]; [8] -13% | [3]; [7] -14% | [3]; [8] -23% | [4]; [7] -10% | [4]; [8] -8% | [5]; [7] 19% | [5]; [8] 4% | [6]; [7] -29% | [6]; [8] -17%
active: [1]; at 50.0 µM 98.6% | [2]; at 50.0 µM 98.2% | [3]; at 50.0 µM 97.1% | [4]; at 50.0 µM 96% | [5]; at 50.0 µM 98.9% | [6]; at 50.0 µM 97.8%

O=C(Nc1cccc(NC(=O)c2cc(=O)c3ccccc3o2)n1)c1cc(=O)c2ccccc2o1
inactive: [1]; [7] 34% | [1]; [8] 34% | [1]; at 50.0 µM 62.6% | [2]; [7] 13% | [2]; [8] 13% | [2]; at 50.0 µM 14.9% | [3]; [7] -4% | [3]; [8] -4% | [3]; at 50.0 µM 21.7% | [4]; [7] 21% | [4]; [8] 21% | [4]; at 50.0 µM 24.2% | [5]; [7] 15% | [5]; [8] 15% | [5]; at 50.0 µM 58.5% | [6]; [7] 24% | [6]; [8] 24% | [6]; at 50.0 µM 67.3%

Cc1ccc(S(=O)(=O)Nn2c(S)c(C#N)c(-c3ccc(Cl)cc3)c(C#N)c2=O)cc1
inactive: [1]; [7] 29% | [1]; at 50.0 µM 55.6% | [2]; [7] 17% | [2]; [8] 66% | [3]; [7] 19% | [4]; [7] 40% | [4]; [8] 56% | [4]; at 50.0 µM 32.4% | [5]; [7] 45% | [5]; at 50.0 µM 65.9% | [6]; [7] 24% | [6]; [8] 56%
active: [1]; [8] 73% | [2]; at 50.0 µM 75.2% | [3]; [8] 91% | [3]; at 50.0 µM 81.8% | [5]; [8] 79% | [6]; at 50.0 µM 73.8%

CCCCCCCCCCCCCCCCCC1=NCCN1
active: [1]; [8] 98% | [2]; [8] 98% | [2]; at 50.0 µM 99.3% | [3]; [8] 98% | [4]; [8] 99% | [4]; at 50.0 µM 98% | [5]; [8] 98% | [5]; at 50.0 µM 99.3% | [6]; [8] 97% | [6]; at 50.0 µM 99.2%
inactive: [1]; [7] 6% | [1]; at 50.0 µM 54% | [2]; [7] -4% | [3]; [7] 1% | [3]; at 50.0 µM 42% | [4]; [7] 1% | [5]; [7] 8% | [6]; [7] -1%

Cc1c2oc3c(C)ccc(C(=O)NC4C(=O)NC(C(C)C)C(=O)N5CCCCC5C(=O)N(C)CC(=O)N(C)C(C(C)C)C(=O)OC4C)c3nc-2c(C(=O)NC2C(=O)NC(C(C)C)C(=O)N3CCCCC3C(=O)N(C)CC(=O)N(C)C(C(C)C)C(=O)OC2C)c(N)c1=O (centres undefined) (I: TV[Pip][Sar][NMeV] / II: TV[Pip][Sar][NMeV]; ester I:1-I:C, II:1-II:C; linker I:N-II:N via Actinocin(9to1); configuration not given here)
active: [1]; [8] 91% | [5]; [8] 80% | [5]; at 50.0 µM 73.6% | [6]; [8] 79%
inactive: [1]; [7] -11% | [1]; at 50.0 µM 69.4% | [2]; [7] -22% | [2]; [8] 43% | [2]; at 50.0 µM 48.3% | [3]; [7] 7% | [3]; [8] 28% | [3]; at 50.0 µM 59.4% | [4]; [7] 6% | [4]; [8] 64% | [4]; at 50.0 µM 29.3% | [5]; [7] 0% | [6]; [7] 10% | [6]; at 50.0 µM 45.6%

O=C(Cl)c1ccc(N=Nc2ccccc2)cc1
active: [6]; at 50.0 µM 80%
inactive: [1]; [7] 2% | [1]; [8] 31% | [1]; at 50.0 µM 69.5% | [2]; [7] -1% | [2]; [8] 23% | [2]; at 50.0 µM 37% | [3]; [7] -1% | [3]; [8] 14% | [3]; at 50.0 µM 47.5% | [4]; [7] 0% | [4]; [8] 23% | [4]; at 50.0 µM 49.2% | [5]; [7] 1% | [5]; [8] 21% | [5]; at 50.0 µM 65.5% | [6]; [7] 3% | [6]; [8] 27%
